# Results taken from PubChem BioAssay AID1159580 (chemical genetic matrix, 2015).
# Among all 5,500 compounds or so, about 2,000 (36%) were called active. About 18% were inconclusive and are not listed. The list shows a part of the results. Values without a mark were called inactive. No stated cut-off is given here; in the data, active means normalized growth mostly below about 0.91 (no sharp cut-off); inconclusive means no clear call, values can overlap the other calls; inactive means mostly above about 0.92.
# Experiment: chemical genetic growth profiling, strain panel (AID 1159580);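 further: tested at 20 µM; growth read once vehicle control cultures reached saturation at 30 °C; 1 = growth at the plate median or of vehicle wells; lower values mean less growth of the strain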
# Details: S. cerevisiae deletion strains, growth OD
structure (smiles),measurement,setting,value
COC(=O)c1cccc(NS(=O)(=O)c2ccc(Cl)c(Cl)c2)c1,normalized growth,"locus YAR019C, strain CDC15, hits give low values",0.981
same,normalized growth,"locus YBL105C, strain PKC1, hits give low values",0.969
same,normalized growth,"locus YBR135W, strain CKS1, hits give low values",0.973
same,normalized growth,"locus YBR136W, strain MEC1, hits give low values",0.973
same,normalized growth,"locus YBR160W, strain CDC28, hits give low values",0.983
same,normalized growth,"locus YDL017W, strain CDC7, hits give low values",0.978
same,normalized growth,"locus YDL028C, strain MPS1, hits give low values",0.977
same,normalized growth,"locus YDL101C, strain DUN1, hits give low values",0.979
same,normalized growth,"locus YDL108W, strain KIN28, hits give low values",0.973
same,normalized growth,"locus YDL132W, strain cdc53, hits give low values",0.981
same,normalized growth,"locus YDL214C, strain PRR2, hits give low values",0.971
same,normalized growth,"locus YDR052C, strain DBF4, hits give low values",0.972
same,normalized growth,"locus YDR054C, strain cdc34, hits give low values",0.961
same,normalized growth,"locus YDR226W, strain ADK1, hits give low values",0.986
same,normalized growth,"locus YDR477W, strain SNF1, hits give low values",0.991
same,normalized growth,"locus YER123W, strain YCK3, hits give low values",0.973
same,normalized growth,"locus YER133W, strain GLC7, hits give low values",0.985
same,normalized growth,"locus YFL009W, strain cdc4, hits give low values",0.97
same,normalized growth,"locus YFL029C, strain CAK1, hits give low values",0.982
same,normalized growth,"locus YFR003C, strain YPI1, hits give low values",0.974
same,normalized growth,"locus YFR019W, strain FAB1, hits give low values",0.994
same,normalized growth,"locus YFR028C, strain CDC14, hits give low values",0.973
same,normalized growth,"locus YGR040W, strain KSS1, hits give low values",1
same,normalized growth,"locus YGR052W, strain FMP48, hits give low values",1.01
same,normalized growth,"locus YGR092W, strain DBF2, hits give low values",0.948
same,normalized growth,"locus YHR030C, strain SLT2, hits give low values",0.852
same,normalized growth,"locus YHR079C, strain IRE1, hits give low values",0.923
same,normalized growth,"locus YHR082C, strain KSP1, hits give low values",1.08
same,normalized growth,"locus YHR205W, strain SCH9, hits give low values",0.904
same,normalized growth,"locus YIL147C, strain SLN1, hits give low values",0.975
same,normalized growth,"locus YJL095W, strain BCK1, hits give low values",0.896
same,normalized growth,"locus YJL128C, strain PBS2, hits give low values",0.902
same,normalized growth,"locus YJL157C, strain FAR1, hits give low values",0.98
same,normalized growth,"locus YJR016C, strain ILV3, hits give low values",0.981
same,normalized growth,"locus YJR066W, strain TOR1 (second series), hits give low values",0.98
same,normalized growth,"locus YJR066W, strain TOR1, hits give low values",1.06
same,normalized growth,"locus YKL048C, strain ELM1, hits give low values",0.949
same,normalized growth,"locus YKL067W, strain YNK1, hits give low values",0.972
same,normalized growth,"locus YKL101W, strain HSL1, hits give low values",0.962
same,normalized growth,"locus YKL193C, strain SDS22, hits give low values",0.974
same,normalized growth,"locus YKL203C, strain TOR2, hits give low values",1.05
same,normalized growth,"locus YLR113W, strain HOG1, hits give low values",0.861 (active)
same,normalized growth,"locus YLR133W, strain CKI1, hits give low values",0.978
same,normalized growth,"locus YLR403W, strain SFP1, hits give low values",0.985
same,normalized growth,"locus YML070W, strain DAK1, hits give low values",0.963
same,normalized growth,"locus YMR001C, strain CDC5, hits give low values",0.975
same,normalized growth,"locus YMR205C, strain PFK2 (second series), hits give low values",0.977
same,normalized growth,"locus YMR277W, strain FCP1, hits give low values",0.973
same,normalized growth,"locus YNL006W, strain LST8, hits give low values",0.978
same,normalized growth,"locus YNL020C, strain ARK1, hits give low values",0.974
same,normalized growth,"locus YNL161W, strain CBK1, hits give low values",0.982
same,normalized growth,"locus YNL183C, strain NPR1, hits give low values",1.04
same,normalized growth,"locus YNL207W, strain RIO2, hits give low values",0.974
same,normalized growth,"locus YNL222W, strain SSU72, hits give low values",0.98
same,normalized growth,"locus YNL307C, strain MCK1 (second series), hits give low values",0.973
same,normalized growth,"locus YOL078W, strain AVO1, hits give low values",0.979
same,normalized growth,"locus YOL136C, strain PFK27, hits give low values",0.959
same,normalized growth,"locus YOR061W, strain CKA2, hits give low values",0.986
same,normalized growth,"locus YOR119C, strain RIO1, hits give low values",1.05
same,normalized growth,"locus YOR231W, strain MKK1, hits give low values",0.953
same,normalized growth,"locus YOR329C, strain SCD5, hits give low values",0.977
same,normalized growth,"locus YPL031C, strain PHO85, hits give low values",0.98
same,normalized growth,"locus YPL153C, strain RAD53, hits give low values",0.963
same,normalized growth,"locus YPL204W, strain HRR25, hits give low values",0.959
same,normalized growth,"locus YPL209C, strain IPL1, hits give low values",0.981
same,normalized growth,"locus YPL256C, strain CLN2, hits give low values",0.895
same,normalized growth,"locus YPR025C, strain CCL1, hits give low values",0.977
same,normalized growth,"locus YPR106W, strain ISR1, hits give low values",0.977
same,normalized growth,"locus YPR111W, strain DBF20, hits give low values",0.972
same,normalized growth,"strain NNK1, hits give low values",0.966
same,normalized growth,"strain TSCII, hits give low values",0.98
